The campaign covered roughly 340,000 compounds. About 800 (0.24%) were called active. What follows is part of a selection rich in actives, with near analogues and random picks from the rest. Values without a mark were called inactive.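 The calls were made as follows: active = activation above the mean over all tested compounds plus 3 SD (cut at about 30% in these data); inactive = the rest.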

The test deals with Troponin I, cardiac muscle (Homo sapiens) + Troponin T, cardiac muscle (Homo sapiens) + Troponin C, slow skeletal and cardiac muscles (Homo sapiens) (UniProt P19429+P45379+P63316). Briefly: cardiac RTF calcium sensitivity activators, primary screen, biochemical, IANBD-TnC fluorescence, EC20 calcium (AID 493008).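 Also: rise in fluorescence read as greater calcium sensitivity of cardiac thin filaments.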 To be noted: IANBD-labeled TnC RTF fluorescence at EC20 calcium; at 7.2 µM; active compounds read high; 0% EC20 calcium, 100% full calcium.
As for `CCOC(=O)c1c(NC(=O)C2CC=CCC2C(=O)O)sc(C)c1CC` (stereo not drawn), the activation was 1.94%. Regarding `CCOC(=O)c1ccc(N=C2SC(C(=O)NC)CC(=O)N2CCc2ccccc2)cc1` (stereo not drawn), the activation was 2.1%.

As for `C=CCC(C(=O)c1ccccc1)[N+](C)(C)CC=C` (stereo not drawn), the activation is -2.42%. Consider `CCC1(C)COC(c2ccc(OC)c(OC)c2)OC1` (stereo not drawn), for which the activation is 15.5%. As for `COc1ccc(CN(C)C(=S)Nc2ccc(Cl)cc2Cl)cc1`, the activation was 5.9%.

As to `COc1ccc(-c2cc(C(=O)N3CCN(c4ccc(F)cc4)CC3)no2)cc1`, the activation is -6.29%. Next, `CCOC(=O)c1ccccc1OC(=O)Oc1ccccc1C(=O)OCC`: 0.28%; `Cc1cccc2cc3c(N)c(C(=O)N4CCCc5ccccc54)sc3nc12`: 44.8% (active). The same measure for `O=S(=O)(NCCc1ccc(Cl)cc1)c1cccs1`: -0.86%; for `O=C(N1CCOCC1)N1CCOCC1`: 0.83%; for `CCN1CC=C2C(C#N)=C(N)C(C#N)(C#N)[C@H](c3ccoc3)[C@H]2C1`: 62% (active). The same measure for `CCN(CC)c1ccc(C(=O)Nn2c(C)nc3ccccc3c2=O)cc1`: 8.65%; for `Cc1ccc(N(Cc2cc(=O)[nH]c3ccccc23)C(=O)CCl)cc1`: -2.09%; for `COc1ccc(C2C(C#N)=C(N)Oc3cc(N)ccc32)cc1OC` (stereo not drawn): 2.36%. Regarding `CN(C)C(CNC(=O)c1ccc(S(=O)(=O)NCc2ccco2)cc1)c1ccccc1` (stereo not drawn), the activation was -0.95%. Regarding `Cc1ccc(CN2CCN(Cc3ccc4ncccc4c3)CC2CCO)cc1` (stereo not drawn), the activation is 0.85%.

As to `CCOC(=O)N1CCC(c2cc(=O)n(-c3ccccc3)[nH]2)CC1`, the activation was 2.7%.

With `CN(C)c1ccc(C=C2C(=O)OC3(CCCC3)OC2=O)cc1`, the activation is -3.77%. Next, `CNc1nc2c(C)cccn2c(=O)c1C=Nc1ccc(OC)cc1`: -1.57%; `O=C(NNC1CC(=O)N(c2cccc(Cl)c2)C1=O)c1cccnc1` (stereo not drawn): 3.38%.

As for `Cc1cccc(NC(=O)CSc2nc3c(c(=O)[nH]2)CCC3)c1C`, the activation was 5.1%. Next, `COC(=O)C[n+]1cccc2ccccc21`: 58.3% (active); `O=S(=O)(c1cccc(-c2cn3ccccc3n2)c1)N1CCCC1`: -1.73%. For `Cc1ccccc1-n1c(C)cc(/C=C2\NC(=O)NC2=O)c1C`, the activation was -2.97%. The same measure for `Cc1ccc(-c2nn(-c3ccccc3)cc2/C=C2\SC(=S)N(CCCCCC(=O)O)C2=O)o1`: 48.1% (active); for `COCc1cc(=O)[nH]c2cc(NC(=O)C(F)(F)F)c(C)cc12`: -3.59%; for `O=C(COC(=O)Cn1cnc2ccccc21)Nc1cccc2c1C(=O)c1ccccc1C2=O`: 45.7% (active).

With `O=C(CSc1ncnc2sccc12)N1CCN(C(=O)c2cccs2)CC1`, the activation was 0.04%. Consider `CCOC(=O)C1=C(C)NC2=C(C(=O)CC(C)(C)C2)C1c1ccsc1` (stereo not drawn), for which the activation was 8.26%. The same measure for `COc1ccc(C23NCCN2C(=O)c2ccccc23)cc1` (stereo not drawn): -1.61%; for `O=c1cc(N2CCCCC2)c(-c2ccccc2)nn1Cc1cccc(F)c1`: -0.45%; for `Nc1ccc2nc3c(=O)[nH]c(=S)[nH]c3nc2c1`: 266% (active).

Take `O=C(CCS(=O)(=O)Cc1ccccc1F)NCCCN1CCCCC1`: the activation was 5.59%.

For the molecule `CCCc1ccc(OCC(O)CN2CCN(CCO)CC2)cc1` (stereo not drawn), the activation was -4.14%. For the molecule `COc1cc(S(=O)(=O)N2CCN=C2c2ccccc2)ccc1Cl`, the activation was -3%. Next, `Cc1ccc(CNC(=O)c2cccc3c2C(=O)c2ccc(N4CCC(C)CC4)cc2S3(=O)=O)cc1`: 100% (active); `O=S(=O)(Cc1nnnn1-c1ccc(Br)cc1)c1ccc(F)cc1`: 1.13%; `Cc1ccc(-c2noc(C3CCCN(C(=O)c4cccc(Cl)c4)C3)n2)o1` (stereo not drawn): -2.07%. For `COc1ncnc2c1N=C1CC(C)(C)CC(N)=C1S2`, the activation was 30.1% (active). The same measure for `O=C(C[n+]1cc(Br)cc2ccccc21)c1ccc(F)cc1`: -1.35%; for `CCCc1cc(=O)[nH]c(SCC(=O)Nc2ccc(S(=O)(=O)N3CCCC3)cc2)n1`: -0.74%; for `C[n+]1ccc(/C=C/c2c[nH]c3ccccc23)cc1`: 154% (active). Next, `CCCNC(=O)C(=O)Nc1cc2c3c(c1)CCC(=O)N3CCC2`: -3.33%; `Cc1cc(F)ccc1N1CCC(N2CCN(C)C(CCO)C2)CC1` (stereo not drawn): 0.01%; `Cc1nc([N+](=O)[O-])cn1CC(=O)Nc1ccc(Cl)cc1`: 0.6%. Next, `O=C(COC(=O)c1cccc(Br)c1)Nc1cccc2c1C(=O)c1ccccc1C2=O`: -3.82%; `OC1CN=C2Sc3ccccc3N2C1` (stereo not drawn): -0.74%; `C=CCOc1ccc(/C=C2\SC(=S)N(CCC(=O)O)C2=O)cc1`: 1.79%.

Turning to `CCn1cc(C(=O)N[C@@H](C)C(=O)NCCO)c(=O)c2cc3c(cc21)OCO3`, the activation is 0.57%. Regarding `CCOc1nc(OCC)nc(-n2cc(-c3ccccc3)nn2)n1`, the activation is -0.01%. With `O=C1Nc2ccccc2/C1=C/c1ccnc2ccccc12`, the activation was 3.84%.

Consider `O=C(NC1=CC(=O)c2ccccc2C1=O)c1ccccc1`, for which the activation was -2.47%. Next, `CCOC(=O)/C(C#N)=C/c1ccc(OCC(=O)Nc2ccccc2)c(OC)c1`: 6.94%; `O=C(Cn1cnc2ccccc21)Nc1ccccc1-c1ccccc1`: -3.39%; `CN(CCc1ccccc1)C(=O)c1cccc(NC(=O)Cc2cccc(NC(=O)C3CCCN(C(=O)CCc4ccccc4)C3)c2)c1` (stereo not drawn): -0.28%. Next, `Cc1ccnc(N2CCN(C(=O)CSc3nc4ccccc4nc3N3CCCCC3)CC2)c1`: 0.05%; `CN(c1ccccc1)S(=O)(=O)c1ccc(NC(=O)COc2ccccc2)cc1`: 0.63%. The same measure for `CC1CCCC(C)N1C(=O)CN1CCN(c2nc(-c3ccc(F)cc3)cs2)CC1` (stereo not drawn): -5.89%; for `NC(=O)c1ccc(NC(=O)COC(=O)c2c3c(nc4ccccc24)/C(=C\c2ccc4c(c2)OCO4)CCC3)cc1`: 514% (active).

As to `N#C/C(=C/c1ccc(N2CCOCC2)o1)C(=O)N1CCOCC1`, the activation is 64.8% (active).

Regarding `O=C(N/N=C/C=C/c1ccco1)c1cccs1`, the activation is 1.5%. Next, `CC1(C)CN(c2ccc(-c3ccnc4ncnn34)cc2)C1=O`: 2.76%; `COCCNC(=O)c1onc(CSc2cccc(C)c2)c1C(=O)O`: 2.19%; `Cc1cccc(NC(=O)CN2CCN(CC(=O)NCC3(N4CCCCC4)CCCCC3)CC2)c1C`: -1.57%. Next, `CC1CCN(C(=O)Cn2nnnc2CN2CCOCC2)CC1`: -3.91%; `C/C(=C/c1ccccc1)C(=O)N1CCN(c2ccccc2)CC1`: 9.01%. Next, `CC1CCCN(CCCNC(=O)CN2C(=O)COc3ccc(S(=O)(=O)N4CCOCC4)cc32)C1` (stereo not drawn): -3.28%; `CCN(CC)c1ccc2oc(=O)c(C)nc2c1`: 59.9% (active); `COc1ccc(N2CCN(S(=O)(=O)c3ccc4c(c3)NC(=O)C(C)C(=O)N4)CC2)cc1` (stereo not drawn): -1.46%. Consider `CSCC[C@H](NC(=O)NCc1cccs1)C(=O)O`, for which the activation was 4.37%. The same measure for `Cc1ncoc1C(=O)NCCC(c1ccccc1)c1ccccc1`: 1.32%; for `CCOc1cc(C=NNC(=O)CCCC(=O)NN=Cc2ccc(O)c(OCC)c2)ccc1O`: 3.71%. The same measure for `Nc1c(C(=O)c2cccs2)sc2nsc(SCCN3CCCCC3)c12`: 30.6% (active).

For `O=C1c2cccc3c([N+](=O)[O-])ccc(c23)C(=O)N1CC1CCCO1` (stereo not drawn), the activation was 9.63%. The same measure for `O=C(NCCc1c[nH]c2ccccc12)C1CCN(Cc2ccc(Br)cc2)CC1`: -15.1%. In the case of `CCOC(=O)c1ccccc1CN1C(=O)c2ccccc2S1(=O)=O`, the activation was 6.29%. Next, `Cc1cc(-c2n[nH]c(=S)n2/N=C/C(Br)=C/c2ccccc2)n[nH]1`: 0.67%; `CC(C)CC(CCc1ccccc1)OS(N)(=O)=O` (stereo not drawn): -4.63%; `CC1CCN(c2c(NCc3ccc(C(=O)NCc4ccccc4)cc3)c(=O)c2=O)CC1`: 13.9%. The same measure for `COc1ccc(/C=C/C(=O)OCC(=O)NC2CCCCCC2)cc1OC`: -4.52%; for `CN(C)S(=O)(=O)c1cc(NC(=O)CN2C(=O)NC3(CCCc4ccccc43)C2=O)ccc1Cl` (stereo not drawn): 5.19%. The same measure for `COc1ccc(C(=O)Nc2ccc(-n3nncc3C(C)(C)C)cc2)cc1`: -5.43%; for `CCOc1ccc2oc(C(=O)N(CC)CC(=O)Nc3ccc(NC(C)=O)cc3)c(C)c2c1`: -0.31%.

The values above are taken from PubChem BioAssay AID493008 (The Scripps Research Institute Molecular Screening Center, 2010).
